Assay results published in PubChem BioAssay AID1159580 (chemical genetic matrix, 2015).
Values joined by “and” are separate entries in the source; they are usually repeats but may differ in a detail not shown here. Equal values may be shown once. Out of some 5,500 compounds screened, about 2,000 (36%) were called active. Roughly 18% stayed inconclusive and do not appear here. This is one part of the list. Values without a mark were called inactive. Rule as the data show it: active = normalized growth mostly below about 0.91 (no sharp cut-off); inconclusive = no clear call, values can overlap the other calls; inactive = mostly above about 0.92.

Assay: chemical genetic growth profiling, strain panel (AID 1159580);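 also: tested at 20 µM; growth read once vehicle control cultures reached saturation at 30 °C; 1 = growth at the plate median or of vehicle wells; lower values mean less growth of the strain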
Settings: S. cerevisiae deletion strains, growth OD

Compound: CCC1(c2ccc(N)cc2)CCC(=O)NC1=O (configuration not stated)
- normalized growth (locus YAL021C, strain ccr4, active compounds read low): 0.981
- normalized growth (locus YAL026C, strain drs2, active compounds read low): 0.971
- normalized growth (locus YAL030W, strain snc1, active compounds read low): 0.969
- normalized growth (locus YAL040C, strain CLN3, active compounds read low): 0.987
- normalized growth (locus YBL061C, strain skt5, active compounds read low): 0.968
- normalized growth (locus YBR009C, strain hhf1, active compounds read low): 0.984
- normalized growth (locus YBR021W, strain FUR4, active compounds read low): 1.01
- normalized growth (locus YBR023C, strain chs3, active compounds read low): 0.979
- normalized growth (locus YBR171W, strain sec66, active compounds read low): 0.957
- normalized growth (locus YBR229C, strain ROT2, active compounds read low): 0.995
- normalized growth (locus YBR231C, strain swc5, active compounds read low): 0.943
- normalized growth (locus YBR279W, strain paf1, active compounds read low): 0.988
- normalized growth (locus YCL011C, strain gbp2, active compounds read low): 0.984
- normalized growth (locus YCL016C, strain dcc1, active compounds read low): 0.994
- normalized growth (locus YCL029C, strain bik1, active compounds read low): 1
- normalized growth (locus YCL069W, strain vba3, active compounds read low): 0.956
- normalized growth (locus YCR088W, strain abp1, active compounds read low): 0.974
- normalized growth (locus YDL005C, strain med2, active compounds read low): 0.955
- normalized growth (locus YDL035C, strain GPR1, active compounds read low): 1.04
- normalized growth (locus YDL040C, strain nat1, active compounds read low): 0.978
- normalized growth (locus YDL074C, strain BRE1, active compounds read low): 0.994
- normalized growth (locus YDL101C, strain DUN1, active compounds read low): 1.01
- normalized growth (locus YDL134C, strain PPH21, active compounds read low): 1.02
- normalized growth (locus YDL185W, strain tfp1, active compounds read low): 1.01
- normalized growth (locus YDL192W, strain arf1, active compounds read low): 0.996
- normalized growth (locus YDR001C, strain nth1, active compounds read low): 0.96
- normalized growth (locus YDR069C, strain doa4, active compounds read low): 0.962
- normalized growth (locus YDR101C, strain arx1, active compounds read low): 1.01
- normalized growth (locus YDR137W, strain rgp1, active compounds read low): 1.06
- normalized growth (locus YDR150W, strain NUM1, active compounds read low): 1
- normalized growth (locus YDR159W, strain sac3, active compounds read low): 0.979
- normalized growth (locus YDR162C, strain NBP2, active compounds read low): 1.03
- normalized growth (locus YDR195W, strain ref2): 0.926
- normalized growth (locus YDR297W, strain sur2, active compounds read low): 0.973
- normalized growth (locus YDR318W, strain mcm21, active compounds read low): 0.991
- normalized growth (locus YDR334W, strain swr1, active compounds read low): 0.964
- normalized growth (locus YDR335W, strain msn5, active compounds read low): 0.959
- normalized growth (locus YDR363W, strain ESC2, active compounds read low): 1.01
- normalized growth (locus YDR388W, active compounds read low): 0.999
- normalized growth (locus YDR392W, strain spt3, active compounds read low): 1.02
- normalized growth (locus YDR502C, strain sam2, active compounds read low): 0.999
- normalized growth (locus YEL003W, strain gim4, active compounds read low): 0.957
- normalized growth (locus YEL037C, strain rad23, active compounds read low): 0.951
- normalized growth (locus YEL061C, strain CIN8 (second series), active compounds read low): 0.961
- normalized growth (locus YEL061C, strain CIN8, active compounds read low): 1.01
- normalized growth (locus YER002W, strain NOP16, active compounds read low): 0.977
- normalized growth (locus YER015W, strain faa2, active compounds read low): 0.966
- normalized growth (locus YER016W, strain bim1, active compounds read low): 0.987
- normalized growth (locus YER110C, active compounds read low): 0.993
- normalized growth (locus YER111C, strain swi4, active compounds read low): 0.968
- normalized growth (locus YER155C, strain BEM2 (second series), active compounds read low): 0.878
- normalized growth (locus YER155C, strain BEM2, active compounds read low): 0.999
- normalized growth (locus YER167W, strain BCK2, active compounds read low): 1
- normalized growth (locus YFR010W, strain ubp6, active compounds read low): 0.945
- normalized growth (locus YGL078C, strain dbp3, active compounds read low): 0.992
- normalized growth (locus YGL086W, strain mad1, active compounds read low): 0.994
- normalized growth (locus YGL167C, strain pmr1, active compounds read low): 0.961
- normalized growth (locus YGL173C, strain kem1, active compounds read low): 0.936
- normalized growth (locus YGL227W, strain vid30, active compounds read low): 0.976
- normalized growth (locus YGL240W, strain doc1, active compounds read low): 0.876 (active)
- normalized growth (locus YGL248W, strain PDE1, active compounds read low): 0.999
- normalized growth (locus YGL253W, strain hxk2, active compounds read low): 0.967
- normalized growth (locus YGR078C, strain PAC10, active compounds read low): 0.997
- normalized growth (locus YGR135W, strain pre9, active compounds read low): 0.991
- normalized growth (locus YGR252W, strain gcn5, active compounds read low): 0.992
- normalized growth (locus YHR013C, strain ard1, active compounds read low): 0.956
- normalized growth (locus YHR027C, strain rpn1, active compounds read low): 0.981
- normalized growth (locus YHR030C, strain SLT2, active compounds read low): 1 and 0.997
- normalized growth (locus YHR079C, strain IRE1 (second series), active compounds read low): 0.995
- normalized growth (locus YHR079C, strain IRE1, active compounds read low): 1.04
- normalized growth (locus YHR094C, strain hxt1, active compounds read low): 0.995
- normalized growth (locus YHR129C, strain ARP1, active compounds read low): 0.999
- normalized growth (locus YHR142W, strain chs7, active compounds read low): 0.932
- normalized growth (locus YHR200W, strain rpn10, active compounds read low): 0.999
- normalized growth (locus YIL066C, strain RNR3, active compounds read low): 1.03
- normalized growth (locus YIL073C, strain SPO22, active compounds read low): 1.03
- normalized growth (locus YIL125W, strain kgd1, active compounds read low): 0.998
- normalized growth (locus YIR030C, strain dcg1, active compounds read low): 0.995
- normalized growth (locus YJL092W, strain hpr5, active compounds read low): 0.952
- normalized growth (locus YJL095W, strain BCK1 (second series), active compounds read low): 0.97
- normalized growth (locus YJL095W, strain BCK1, active compounds read low): 0.995 and 1.03
- normalized growth (locus YJL115W, strain asf1, active compounds read low): 0.949
- normalized growth (locus YJL129C, strain trk1, active compounds read low): 0.928
- normalized growth (locus YJL134W, strain LCB3, active compounds read low): 1
- normalized growth (locus YJL154C, strain vps35, active compounds read low): 0.967
- normalized growth (locus YJL164C, strain tpk1, active compounds read low): 0.998
- normalized growth (locus YJL166W, strain qcr8, active compounds read low): 0.913
- normalized growth (locus YJL168C, strain set2, active compounds read low): 0.988
- normalized growth (locus YJL187C, strain SWE1 (second series), active compounds read low): 0.993
- normalized growth (locus YJL187C, strain SWE1, active compounds read low): 0.959
- normalized growth (locus YJR043C, strain POL32, active compounds read low): 1.02
- normalized growth (locus YJR066W, strain TOR1, active compounds read low): 0.973
